This is part of a sample that, as a whole, favours compounds with a hit. Of some 83,000 tested, about 20% had one in any assay.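 Negative percent growth values reflect cell death: -40 means 40% of the cells present at the start died, and -100 means all died.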 The source made the active and inactive calls. Rule for the calls: active = growth percent below 10; inactive = the rest.
Tested on: SF-295 CNS
Experiment: NCI-60 one-dose screen, 48 h (100 = growth as untreated, 0 = no growth, -100 = all killed)
Conditions: 10 µM unless noted

Structure (SMILES)	growth
Cn1c(NCCc2ccc(O)c(O)c2)nc2c1c(=O)n(Cc1ccc(Br)cc1)c(=O)n2C	98% (inactive)
Cc1ccc(/C=C2\SC(=S)N(CC(=O)NCCCN3CCOCC3)C2=O)cc1	91.1% (inactive)
Cc1ccc(C2Oc3ccccc3C3CC(c4cccs4)=NN32)cc1 (centres undefined)	99% (inactive)
C=CC(=O)Nc1cccc(-c2nc(SC)nc(NCCc3ccc(OC)c(OC)c3)c2C#N)c1	43% (inactive)
Cc1nc(/N=C(\N)NC(=O)Nc2cccc([N+](=O)[O-])c2)sc1C	83.3% (inactive)
COc1ccc(-n2nc(C)c3c(Nc4ccc(NC(=O)Nc5ccc(Cl)c(C(F)(F)F)c5)cc4)ncnc32)cc1	-39.7% (active)
O=C(/C=C/c1cccc([N+](=O)[O-])c1)c1ccc(O)c(CN2CCN(c3cc4c(cc3F)c(=O)c(C(=O)O)cn4C3CC3)CC2)c1	50.1% (inactive)
CCC([N+](=O)[O-])S(=O)(=O)c1ccc(C)cc1 (centres undefined)	111% (inactive)
Cc1cn2c(/C=C3/C(=O)Nc4c3ccc3ccccc43)c(C(F)(F)F)nc2s1	7.54% (active)
O=C1c2cc3c(cc2-c2c1c1ccc(F)cc1c(=O)n2C[C@H](O)[C@@H](O)[C@H](O)CO)OCO3	-0.994% (active)
O=C(Nc1cccc2[nH]c(C(F)(F)F)nc12)c1ccc(-n2cnnn2)cc1	92.5% (inactive)
Fc1ccc(CNc2cccc3[nH]c(C(F)(F)F)nc23)cc1	89.9% (inactive)
O=C1c2cc3c(cc2-c2c1c1ccc(F)cc1c(=O)n2CCCNCCO)OCO3	-14.3% (active)
N#CN1CC[C@H](C(=O)Nc2cc3cc(C(N)=O)ccc3cn2)C1	2.85% (active)

— PubChem BioAssay (NCI)
